High-throughput results deposited in PubChem by National Center for Advancing Translational Sciences (NCATS).
This is a sample that favours compounds with a hit; in the whole collection about 7.3% have one here.
p53 reactivation: mutant p53 re-activation in reporter cells | H1299 p53-A138V BP100-luciferase reporter, luminescence, 24 h | Potency, µM (titrated, usually from 92.2 µM), for the others: at the top dose activity change, positive = activation, hits mostly activators | 320,000 compounds, 0.063% hits | AID 504706; also: % of control where 0% means no effect; nearly all actives have a fitted effect of over 45% in size
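p53-null H1299 cells stably carrying temperature-sensitive p53-A138V and a BP100-luciferase reporter were pinned with compounds (4-point, 1:5 series) and held 24 hrs at 37 deg C. Luminescence was read 10 min after detection reagent.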
ELG1 genotox: inducers of genotoxicity in HEK293T ELG1-luciferase cells; HEK293T ELG1-luciferase reporter, luminescence, 16 h; Potency, µM (highest dose often 46 µM), without a hit: top-dose activity change, positive = activation, hits mostly activators; 330,000 compounds, 1.3% hits; also: % of control where 0% means no effect; nearly all actives have a fitted effect of over 60% in size
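HEK293T cells expressing luciferase-tagged ELG1 were treated with compound or DMSO for 16 hr at 37°C. Luciferase activity was then read after 30 min with ONE-Glo at room temperature; rising signal flags genetic stress.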
Rab9 prom act: Rab9 promoter activation. Huh7 Rab9 promoter-luciferase reporter, luminescence, 24 h. Potency, µM (titrated, usually from 9.22 µM), for the others: at the top dose activation, negative = inhibition, usual class: activators. 320,000 compounds, 2.8% hits. AID 485297; also: % of control where 0% means no effect; nearly all actives have a fitted effect of over 60% in size
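Cells were plated at 1500 per well in reduced-serum medium with 10% FBS and left 2 h. Compound in DMSO was then added for 24 h at 37 °C. Reporter signal was read by luminescence after 10 min with luciferase detection reagent.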
NPC1 promoter act: NPC1 promoter activation | Huh7 NPC1 promoter luciferase reporter, 24 h | Potency, µM (highest dose often 9.22 µM), inactives show at the highest dose activation, usual class: activators | 320,000 compounds, 2.4% hits | AID 485313; also: % of control where 0% means no effect; nearly all actives have a fitted effect of over 60% in size
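Cells: Huh7 expressing luciferase under the NPC1 promoter, 1500/well. Seeded 2 h, compound added, incubated 24 h at 37 °C. Luciferase reagent, 10 min ambient, then luminescence.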
SMN2 splice enh: SMN2 splice variant enhancement; HEK293 SMN2-luciferase splicing reporter, luminescence, 30-36 h; Potency, µM (doses to about 46.1 µM), for the others: top-dose activity change, positive = activation, most hits filed as activators; 210,000 compounds, 2.8% hits; AID 1458; also: % of control where 0% means no effect; nearly all actives have a fitted effect of over 55% in size
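qHTS luciferase splicing reporter: luminescence rises when SMN2 exon 7 is included in transfected HEK293 cells. Compound exposure lasted 30-36 h at 37C, with 4.5 mM final sodium butyrate as control, followed by a ONE-Glo read.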
FLuc counter: counter-screen for miR-21 project: firefly luciferase inhibitors or activators. P08659. purified FLuc, Km substrates, luminescence inhibition. Potency, µM (highest dose often 57.5 µM), for the others: top-dose activity change, negative = inhibition, actives largely listed as inhibitors. 360,000 compounds, 6.9% hits;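 also: plate controls were vehicle for no effect and reference inhibitor for full effect; nearly all actives have a fitted effect of over 55% in size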
Target sequence (P08659 whole entry, looked up): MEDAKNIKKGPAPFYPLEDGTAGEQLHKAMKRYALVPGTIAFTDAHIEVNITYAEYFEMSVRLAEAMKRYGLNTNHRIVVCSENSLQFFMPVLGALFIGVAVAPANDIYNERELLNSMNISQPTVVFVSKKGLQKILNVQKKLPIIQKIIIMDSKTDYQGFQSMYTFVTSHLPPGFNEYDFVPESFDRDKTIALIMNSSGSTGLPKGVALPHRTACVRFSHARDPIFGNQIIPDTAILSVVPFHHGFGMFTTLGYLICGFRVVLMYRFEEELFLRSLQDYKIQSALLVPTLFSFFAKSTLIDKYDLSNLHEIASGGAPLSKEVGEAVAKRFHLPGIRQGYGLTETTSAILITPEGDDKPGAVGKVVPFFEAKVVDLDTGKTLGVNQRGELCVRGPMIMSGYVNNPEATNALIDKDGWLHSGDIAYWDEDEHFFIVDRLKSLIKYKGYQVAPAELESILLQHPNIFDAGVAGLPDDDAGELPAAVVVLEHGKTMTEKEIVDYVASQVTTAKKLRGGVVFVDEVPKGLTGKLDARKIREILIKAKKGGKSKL
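Purified P. pyralis luciferase, 10 nM final, with Km-level 10 uM D-luciferin and 10 uM ATP in 50 mM Tris acetate pH 7.5, 10 mM Mg acetate, 0.01% Tween-20, 0.05% BSA; 6-point qHTS titration about 60 µM downward; luminescence read.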
* hit, by the source's call; ? = inconclusive; / = no result given. Calls follow the shape of the dose curve; as a rule, active = well fitted curve in the direction sought with a large enough effect; inconclusive = small, poorly fitted or top-dose-only effect, or another doubt; inactive = no such curve, though single readings can be large; an effect the other way counts as inactive or inconclusive. Potency is read from the fitted curve at half-maximal effect.

SMILES	p53 reactivation	ELG1 genotox	Rab9 prom act	NPC1 promoter act	SMN2 splice enh	FLuc counter
Cc1ccc(C2C=C(c3ccc(Cl)cc3)Nc3nc(NC(=O)c4ccco4)nn32)cc1 (stereo not drawn)	/	/	/	/	1%	?
Cc1nc(C)c(-c2nnc(-c3ccc(C(C)(C)C)cc3)o2)cc1C(=O)NN	-4%	-1%	1%	-5%	-11%	24µM*
CCCC(=O)Nc1ccc(NC(=O)c2ccccn2)cn1	24%	?	2.8µM*	2.2µM*	/	13µM*
COc1ccc(NC(=O)NCCN2C(=O)C3C4C=CC(C4)C3C2=O)cc1 (stereo not drawn)	?	?	?	?	11µM*	?
Cc1nn(-c2ccc(Cl)cc2)c2nc(-c3cccnc3)cc(C(F)(F)F)c12	/	/	/	/	5%	-5%
Cc1nc2ccccn2c1C(=O)/C=C/c1ccc(F)cc1	?	6%	?	2.8µM*	-39%	3µM*
O=c1oc(-c2cccc([N+](=O)[O-])c2)nc2ccccc12	/	5%	18%	15%	/	?
Cc1ccc(C(=O)N2CCN(c3ccc(NC(=O)Cc4ccccc4)cc3)CC2)cc1	-15%	-13%	2%	-2%	/	3%
Cc1ccc(NC(=O)C2CCN(C(=O)c3cnn(-c4ccccc4)c3-n3cccc3)CC2)cc1C	/	/	/	/	-46%	?
COc1ccc(-c2cc(C(=O)N3CCN(c4ccccc4O)CC3)c3ccccc3n2)cc1	10%	0%	2µM*	3.2µM*	/	0.67µM*
CC(C)COC(=O)c1ccc(NC(=O)C2C3CCC(C3)C2C(=O)O)cc1 (stereo not drawn)	?	?	1.1µM*	4µM*	21%	17µM*
Cc1ccc2nc(SCC(=O)N3CCCC3)[nH]c2c1	7%	3.7µM*	1.4µM*	2µM*	11µM*	6.7µM*
NS(=O)(=O)c1ccc(CCNC(=O)c2cc(-c3ccco3)nc3ccccc23)cc1	-2%	-6%	1%	-2%	/	?
O=C(COc1ccc(Br)cc1)Nc1ccc(C(=O)OC2CCCCC2)cc1	/	/	/	/	-3%	-2%
Fc1ccccc1NC(=S)N/N=C/c1ccccc1Br	?	4.5µM*	3.2µM*	?	11µM*	13µM*
CCC(C)NC(=O)c1ccc(NS(=O)(=O)c2ccc3[nH]c(=O)[nH]c3c2)cc1 (stereo not drawn)	12%	?	1%	13%	/	17µM*
O=C(c1cccc(F)c1)N1CCN(C(=O)c2cc(-c3ccc(Cl)cc3Cl)on2)CC1	9%	-5%	-3%	0%	/	11µM*
CCc1ccc(-c2cn3c(n2)sc2cc(C(=O)NCCc4ccc(OC)cc4OC)ccc23)cc1	/	/	/	/	/	5%
O=C(N/N=C/c1cn(-c2ccccc2)nc1-c1cc2ccccc2o1)c1ccccc1Br	/	?	?	3.2µM*	4.5µM*	15µM*
CCS(=O)(=O)N1Cc2ccccc2CC1C(=O)Nc1nc2ccc(C)cc2s1 (stereo not drawn)	?	0%	18%	5%	1%	?
O=c1[nH]c2ccccc2nc1/C=C/c1ccccc1	8%	?	1.8µM*	4µM*	/	1.9µM*
CCOc1ccccc1OCC(=O)Nc1cccc(S(=O)(=O)NC2=NCCCCC2)c1	-1%	-4%	-4%	1%	/	-1%
O=C(Nc1cc(C(F)(F)F)ccc1-n1cncn1)c1ccc(F)cc1Cl	-2%	0%	-4%	-5%	/	-1%
Cc1cc(NC(=O)c2ccc(Cl)cc2)c(C(C)C)cc1O	-4%	-3%	5%	6%	-6%	?
COc1ccc(C2CC(c3ccc(Cl)cc3)=NN2c2ccc(S(N)(=O)=O)cc2)cc1 (stereo not drawn)	1%	-8%	/	/	/	/
CN(C)/C=C(\C#N)c1nc2ccccc2[nH]1	18%	?	-2%	1%	13%	?
Cc1ccc(-n2nc3cc(C)c(N)cc3n2)cc1	?	?	1.1µM*	4µM*	1.4µM*	0.27µM*
O=C(Nc1ccccc1C(F)(F)F)c1ccc(F)c(S(=O)(=O)N2CCc3ccccc3C2)c1	/	/	/	/	/	-1%
